Results filed as inconclusive are left out. Where a call stands in place of a potency, no number is given. Unmarked numbers belong to inactive results. Calls of active or inactive are those of the source. Calls come from the whole dose curve; as a rule, active = well fitted cell-killing curve with a large enough effect in the repeat runs; inconclusive = weak or mixed curves, or effect the other way; inactive = flat fitted curve, though single readings scatter.
Assay: qHTS assay to identify small molecule agonists of the estrogen receptor beta (ER-beta) signaling pathway - cell viability counter screen (AID 1259380); note: nearly all actives have a fitted effect of over 30% in size
Conditions: ER-beta-bla HEK293T viability, CellTiter-Glo luminescence, 16 h; series mostly up to 92.4 µM
From the text: National Center for Advancing Translational Sciences [NCATS]
NIH Chemical Genomics Center [NCGC]
U.S. Environmental Protection Agency [EPA]
National Institutes of Environmental Health Sciences [NIEHS]
National Toxicology Program [NTP]
U.S. Food and Drug Administration [FDA]
Estrogen receptor (ER), a nuclear hormone receptor, plays an important role in development, metabolic homeostasis and reproduction. Two subtypes of ER, ER-alpha and ER-beta, have similar expression patterns with some uniqueness in both types. Endocrine disrupting chemicals (EDCs) and their interactions with steroid hormone receptors like ER causes disruption of normal endocrine function. To identify the compounds that activate ER signaling, an ER beta-UAS-bla GripTite cell line (Life Technologies, Madison, WI, USA) containing a beta-lactamase reporter gene under the control of an UAS response element was used to screen Tox21 10K compound library. The cytotoxicity of the Tox21 compound library against the ER-beta-bla cell line was tested in parallel by measuring the cell viability using CellTiter-Glo assay in the same wells.
Tox21 Assay Protocol Summary:
ER-beta-UAS-bla HEK293T cells were dispensed at 2,000 cells/5 uL of assay medium containing 2% charcoal stripped FBS per well into black wall/clear-bottom 1536-well plates using a Multidrop Combi (ThermoFisher Scientific, Waltham, MA) dispenser. After the assay plates were incubated at a 37C and 5% CO2 for 6 hr, 23 nL of compounds dissolved in DMSO, positive controls or DMSO only was transferred to the assay plate by a Pintool station (Kalypsys, San Diego, CA). The plates were incubated at 37C and 5% CO2 for 16 hr. Then 1 uL of LiveBLAzerTM B/G FRET substrate was added using a BioRAPTR FRD (Flying Reagent Dispenser, Aurora Discovery, San Diego, CA) and then the plates were incubated at room temperature for 2 hours, and fluorescence intensity was measured by an Envision plate reader (PerkinElmer, Shelton, CT). For cell viability readout that measures cytotoxicity, 4 uL/well of CellTiter-Glo reagent was added into the assay plates using a FRD. After 30 min incubation at room temperature, the luminescence intensity in the plates was measured using a ViewLux (PerkinElmer) plate reader.

Row | Structure (SMILES) | Potency | activity change, negative = cytotoxicity
1 | CC(CN)CC(C)(C)CCN (stereo not given) | inactive | –
2 | CCCCCOC(=O)CCC | inactive | –
3 | CCCCCCCC/C=C\CCCCCCCC(=O)OCCCC | – | -6.74% [at 19 µM]
4 | CCNC(=O)C1CC(C)CCC1C(C)C (stereo not given) | inactive | –
5 | CCC(C)(CCC(C)C)C(=O)O (stereo not given) | inactive | –
6 | COc1cc(N)ccc1C | inactive | –
7 | O=C1c2ccccc2C(=O)N1CCl | inactive | –
8 | CCOC(=O)/C=C/c1ccccc1 | inactive | –
9 | O=C(OCC1(COC(=O)c2cccnc2)CCCC(COC(=O)c2cccnc2)(COC(=O)c2cccnc2)C1O)c1cccnc1 | inactive | –
10 | CC(=O)Nc1ccc(S(=O)(=O)Cl)cc1 | inactive | –
11 | O=C(NCCN1CCOCC1)c1ccc(Cl)cc1 | inactive | –
12 | O=C(CCNNC(=O)c1ccncc1)NCc1ccccc1 | inactive | –
13 | NNc1nnc(NN)c2ccccc12 | inactive | –
14 | COc1ccc(OC)c(Cl)c1 | inactive | –
15 | COc1ccc2c(c1OC)C(=O)O[C@@H]2[C@H]1c2c(cc3c(c2OC)OCO3)CCN1C | inactive | –
16 | CCc1ccc(C=O)cc1 | inactive | –
17 | CCCCOC(=O)c1ccccc1 | inactive | –
18 | O=C(NCCc1c[nH]c2ccccc12)c1cccnc1 | inactive | –
19 | CCOC(=O)c1ncn2c1CN(C)C(=O)c1cc(F)ccc1-2 | inactive | –
20 | O=P(O)(O)OP(=O)(O)O | inactive | –

Row | Structure (SMILES) | Potency | activity change, negative = cytotoxicity
21 | O=S(O)(O)=S | – | -9.09% [at 8.39 µM]
22 | Nc1cccc(O)c1 | inactive | –
23 | CCOCCOCCOCC | inactive | –
24 | COC(=O)CCc1ccc(OCC(O)CNC(C)C)cc1 (stereo not given) | inactive | –
25 | CC(C)CC(C)CC(C)CC(C)COC(=O)c1ccccc1C(=O)OCC(C)CC(C)CC(C)CC(C)C (stereo not given) | inactive | –
26 | O=C(c1ccc(O)cc1)c1ccc(O)c(O)c1O | inactive | –
27 | CN(C)c1ccc(C=O)cc1 | inactive | –
28 | O=S(=O)(O)c1ccc2cc(O)c(S(=O)(=O)O)cc2c1 | inactive | –
29 | O=C(CS(=O)Cc1ccco1)NC/C=C\COc1cc(CN2CCCCC2)ccn1 (stereo not given) | inactive | –
30 | CCCCOCCOC(=O)COc1nc(Cl)c(Cl)cc1Cl | inactive | –
31 | ClCCCl | inactive | –
32 | Cc1ccccc1OCC(O)CO (stereo not given) | inactive | –
33 | O=C(NCC(O)CO)c1c(I)c(C(=O)NCC(O)CO)c(I)c(N(CCO)C(=O)CO)c1I (stereo not given) | inactive | –
34 | CN(C)CCOCCO | inactive | –
35 | CC(C)C(=O)OCc1cccc(OC(=O)[C@@H]2N3C(=O)[C@@H](NC(=O)Cc4ccccc4)[C@H]3SC2(C)C)c1 | inactive | –
36 | CN1C(C)(C)CCCC1(C)C | inactive | –
37 | CCCCC(CC)COCCO (stereo not given) | inactive | –
38 | O=C(OCc1ccccc1)C(=O)OCc1ccccc1 | inactive | –
39 | N[C@@H](CCC(=O)N[C@@H](CS)C(=O)NCC(=O)O)C(=O)O | – | 8.98% [at 19 µM]
40 | CCCOC(=O)C(C)O (stereo not given) | inactive | –

From PubChem BioAssay (Tox21)
